# Data from ChEMBL document CHEMBL3988442, “University of Dundee, Small-Polar-MMV Screening Library” (2021).
# Among all 69,000 compounds or so, about 1,000 (1.4%) showed an effect of 50% or more. What follows is part of a selection rich in strong results, with near analogues and random picks from the rest.
# Test system: Leishmania donovani
# Assay: Leishmania intramacrophage assay
# Assay type: functional, organism-based
# Design: scale not given: in the data most compounds retested in dose-response had high values
compound,measurement,setting,value
COCCN1CC[C@@H]2O[C@@H](COCC(=O)N3CCCC3)CC[C@@H]21.O=C(O)C(F)(F)F,Percent Effect,"30 µM, 30.03 µM",27.81%
CO[C@H]1CO[C@@]2(CCCN(C(=O)N(C)C)C2)C1,Percent Effect,"30.3 µM, […]",25.22%
O=C(NCCCn1nc2ccccn2c1=O)NCCC1CCC1,Percent Effect,"30.3 µM, […]",27.05%
CCNc1cc2c(nn1)CCN(C(=O)c1ccc3cc[nH]c3c1)C2,Percent Effect,"30 µM, 30.03 µM",18.46%
CN(C)CCNc1ccc(-c2nc(-c3ccccc3F)no2)cn1,Percent Effect,"30.3 µM, […]",51.45%
CC(C)(CO)Nc1ccc(-c2nc(-c3ccccc3F)no2)cn1,Percent Effect,"30.3 µM, […]",-6.29%
COc1cccc(-c2noc(-c3ccc(NCCCN)nc3)n2)c1OC,Percent Effect,"30.3 µM, […]",10.02%
CNCCNc1ccc(-c2nc(-c3cccc(OC)c3OC)no2)cn1,Percent Effect,"30.3 µM, […]",11.62%
COc1cccc(-c2noc(-c3ccc(NCCCO)nc3)n2)c1OC,Percent Effect,"30.3 µM, […]",59.5%
CN(C)CCNc1ccc(-c2nc(COc3ccccc3)no2)cn1,Percent Effect,"30.3 µM, […]",58.19%
CN(C)CCN(C)c1ccc(-c2nc(COc3ccccc3)no2)cn1,Percent Effect,"30.3 µM, […]",42.47%
OC[C@@H]1CCCN1c1ccc(-c2nc(COc3ccccc3)no2)cn1,Percent Effect,"30.3 µM, […]",-6.4%
CSCC[C@@H](CO)Nc1ccc(-c2nc(-c3ccccc3F)no2)cn1,Percent Effect,"30.3 µM, […]",-35.38%
Cc1nc(C)n(CC2CCCN(Cc3ccc(C(N)=O)cc3)C2)n1 (configuration not stated),Percent Effect,"30 µM, 30.03 µM",-3.523%
Cc1ccc(F)c2c1N(C(=O)c1cn(CC(=O)N(C)C)nn1)CCC2,Percent Effect,"30.3 µM, […]",-28.86%
CCCSCC(=O)NS(=O)(=O)c1ccc2c(c1)OCCO2,Percent Effect,"30 µM, 30.03 µM",12.46%
O=C(O)C(F)(F)F.O=C(O)C(F)(F)F.c1c(CN2CCCC2)nc2n1CCN(C1CCOCC1)C2,Percent Effect,"30.3 µM, […]",25.13%
CC(C)NC(=O)C1(Cc2ccccc2-c2ccccc2)CCCNC1 (configuration not stated),Percent Effect,"30.3 µM, […]",40.16%
Cc1ccc(-c2ccccc2CC2(C(=O)NC(C)C)CCCNC2)cc1 (configuration not stated),Percent Effect,"30.3 µM, […]",53.92%
CC(C)NC(=O)C1(Cc2ccccc2-c2cncnc2)CCCNC1 (configuration not stated),Percent Effect,"30.3 µM, […]",16.97%
CC(C)(C)C(O)CN1CCN(C(=O)c2cccc3ncccc23)CC1 (configuration not stated),Percent Effect,"30 µM, 30.03 µM",14.67%
Cc1cc(NCc2cn(C)nc2-c2cccnc2)n(C)n1,Percent Effect,"30.3 µM, […]",-18.07%
O=C1NCCCc2[nH]c(-c3nc(C4CC4)no3)nc21,Percent Effect,"30.3 µM, […]",0.06758%
Oc1cc(CCC2CCCCN2)cc(-c2ccncc2)c1 (configuration not stated),Percent Effect,"30 µM, 30.03 µM",12.39%
Nc1ccc(-c2cc(O)cc(CCC3CCCCN3)c2)cn1 (configuration not stated),Percent Effect,"30.3 µM, […]",30.15%
Oc1cc(CCC2CCCCN2)cc(-c2cccnc2)c1 (configuration not stated),Percent Effect,"30.3 µM, […]",51.21%
CC[C@@H](C)[C@H](NC(=O)NC1CCS(=O)(=O)C1)C(=O)NCc1ccncc1 (some centres not stated),Percent Effect,"30.3 µM, […]",-5.4%
COC(=O)C(C)CN(C)S(=O)(=O)c1c(Br)cc2[nH]c(=O)oc2c1Cl (configuration not stated),Percent Effect,"30.3 µM, […]",53.15%
CNC(=O)CN(C)S(=O)(=O)c1c(Br)cc2[nH]c(=O)oc2c1Cl,Percent Effect,"30.3 µM, […]",30.57%
CCNC(=O)CN(CC)S(=O)(=O)c1c(Br)cc2[nH]c(=O)oc2c1Cl,Percent Effect,"30.3 µM, […]",26.48%
COc1cc(OC)c(-c2nc3c([nH]2)c(C2CC2)nn3C)cc1OC,Percent Effect,"30.3 µM, […]",40.91%
CC(C)c1ncncc1C(=O)NCCN1CCOCC1,Percent Effect,"30.3 µM, […]",-51.02%
Cc1ccc(C(=O)Nc2cc(C(C)C)n[nH]2)cn1,Percent Effect,"30 µM, 30.03 µM",-3.681%
CC(C)c1cc(NC(=O)c2ccc(C(=O)NC(C)(C)C)cc2)[nH]n1,Percent Effect,"30 µM, 30.03 µM",58.67%
CC(C)c1cc(NC(=O)c2ccncc2)[nH]n1,Percent Effect,30 µM,-9.457%
CC(C)c1cc(NC(=O)c2cccnc2)[nH]n1,Percent Effect,30 µM,2.786%
Cc1ccc(CC(=O)Nc2cc(C(C)C)n[nH]2)cn1,Percent Effect,30 µM,62.25%
CC(C)c1cc(NC(=O)c2ccc([S+]([O-])C(C)C)cc2)[nH]n1 (configuration not stated),Percent Effect,30 µM,33.29%
CC(=O)N1CCC(NC(=O)Cc2nc3nc(C)cc(C)n3n2)CC1,Percent Effect,"30.3 µM, […]",9.867%
O=C(c1ccc(CN2CCCCC2)cc1)N1Cc2cnn(CCO)c2C1,Percent Effect,"30.3 µM, […]",4.685%
COCCNC(=O)Nc1ccc(-c2nc(C(C)C)no2)cc1,Percent Effect,"30.3 µM, […]",-5.463%
COc1c(C2CCCN2c2ncnc3c2CCC3)c(C)nn1C (configuration not stated),Percent Effect,"30.3 µM, […]",55.59%
Cc1nn(C)c(C)c1C1CCCN1c1ncnc2c1CCC2 (configuration not stated),Percent Effect,"30.3 µM, […]",30.84%
Cc1nn(C)c(Cl)c1C1CCCN1c1ncnc2c1CCC2 (configuration not stated),Percent Effect,"30.3 µM, […]",-27.23%
O=C(CN1CCSCC1c1ccccc1)N1CCCC1 (configuration not stated),Percent Effect,"30.3 µM, […]",-14.01%
O=c1ccc(-c2cccs2)nn1CN1CCCCCC1,Percent Effect,"30 µM, 30.03 µM",13.2%
Cc1cc(N2CCC(O)(CN(C)C)C2)c2cc3c(cc2n1)OCO3 (configuration not stated),Percent Effect,"30.3 µM, […]",-1.24%
